Experimental findings from article PMC7862700, “An all-to-all approach to the identification of sequence-specific readers for epigenetic DNA modifications on cytosine” are described below.

Assay in all cases: DAPPL (digital affinity profiling via proximity ligation, sequencing); 10 mM Tris-HCl pH 7.5, 50 mM NaCl, 1 mM DTT, 4% glycerol, room temperature, 30 min; GST-TFs on glutathione beads, 16-mer random dsDNA library, 0.1% formaldehyde crosslink after washing; high values mean tight binding
Common to all, as to conditions: protein: recombinant; tags: N-terminal GST; dsDNA, one strand shown

Experiment [1] deals with T1, ERF (Homo sapiens, UniProt P50548 1-548).
T1 sequence: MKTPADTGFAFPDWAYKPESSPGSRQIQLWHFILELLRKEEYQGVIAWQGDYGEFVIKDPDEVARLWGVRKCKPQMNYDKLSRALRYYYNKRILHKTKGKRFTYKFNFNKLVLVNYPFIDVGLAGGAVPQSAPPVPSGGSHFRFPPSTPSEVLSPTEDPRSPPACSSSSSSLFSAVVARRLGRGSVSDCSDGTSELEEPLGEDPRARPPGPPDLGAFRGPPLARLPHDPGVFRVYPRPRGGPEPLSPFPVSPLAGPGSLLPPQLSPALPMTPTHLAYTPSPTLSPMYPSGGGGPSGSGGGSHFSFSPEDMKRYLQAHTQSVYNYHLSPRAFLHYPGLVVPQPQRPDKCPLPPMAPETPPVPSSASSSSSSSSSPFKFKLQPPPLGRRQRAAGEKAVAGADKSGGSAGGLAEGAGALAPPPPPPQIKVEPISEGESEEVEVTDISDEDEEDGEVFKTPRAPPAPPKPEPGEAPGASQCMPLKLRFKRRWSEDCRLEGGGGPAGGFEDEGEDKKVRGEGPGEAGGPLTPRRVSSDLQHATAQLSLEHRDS
The procedure, abridged: (§1)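 Sequencing on an Illumina NextSeq500 followed washing, crosslinking with 0.1% formaldehyde, proximity ligation (BsaI/T4 ligase, 1 h, 37 °C) and PCR amplification of pools that had been incubated for 30 min at room temperature with 200 nmole of a random double-stranded 16-mer DNA library in Tris/NaCl/DTT/glycerol buffer. Each pool held DNA-barcoded human transcription factors, expressed in yeast as GST fusions and captured on glutathione beads, plus a tag-only sample. Binding signal is a hexamer's read frequency for a factor divided by its frequency in the tag-only sample.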

For experiment [2], the target named is T2, ETV3L (Homo sapiens, UniProt Q6ZN32 1-361).
T2 sequence: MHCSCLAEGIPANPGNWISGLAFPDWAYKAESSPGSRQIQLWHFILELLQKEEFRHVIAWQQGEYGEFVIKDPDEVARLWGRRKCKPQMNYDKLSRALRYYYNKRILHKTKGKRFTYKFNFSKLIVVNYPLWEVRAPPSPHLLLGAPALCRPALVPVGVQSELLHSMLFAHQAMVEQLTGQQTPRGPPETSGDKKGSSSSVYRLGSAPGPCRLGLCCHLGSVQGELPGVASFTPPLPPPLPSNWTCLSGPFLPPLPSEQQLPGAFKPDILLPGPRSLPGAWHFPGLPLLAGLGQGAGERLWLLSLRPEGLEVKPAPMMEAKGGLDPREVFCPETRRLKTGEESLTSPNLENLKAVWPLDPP
Summed up: as §1

The target in experiment [3] is T3, ETS2 (Homo sapiens, UniProt P15036 1-469).
T3 sequence: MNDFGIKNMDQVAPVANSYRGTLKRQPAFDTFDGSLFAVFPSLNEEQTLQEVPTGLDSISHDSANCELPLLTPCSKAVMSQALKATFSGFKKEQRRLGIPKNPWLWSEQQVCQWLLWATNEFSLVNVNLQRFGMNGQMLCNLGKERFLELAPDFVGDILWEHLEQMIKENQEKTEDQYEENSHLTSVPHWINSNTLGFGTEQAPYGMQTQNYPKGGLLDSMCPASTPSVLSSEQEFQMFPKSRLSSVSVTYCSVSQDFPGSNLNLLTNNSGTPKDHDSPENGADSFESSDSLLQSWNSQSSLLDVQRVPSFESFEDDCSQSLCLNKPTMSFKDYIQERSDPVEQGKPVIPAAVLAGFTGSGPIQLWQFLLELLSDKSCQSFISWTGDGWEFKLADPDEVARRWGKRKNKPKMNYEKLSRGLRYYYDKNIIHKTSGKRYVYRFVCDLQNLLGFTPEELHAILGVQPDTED
The procedure, abridged: as §1

Experiment [4] concerns the target T4, SPDEF (Homo sapiens, UniProt O95238 1-335).
T4 sequence: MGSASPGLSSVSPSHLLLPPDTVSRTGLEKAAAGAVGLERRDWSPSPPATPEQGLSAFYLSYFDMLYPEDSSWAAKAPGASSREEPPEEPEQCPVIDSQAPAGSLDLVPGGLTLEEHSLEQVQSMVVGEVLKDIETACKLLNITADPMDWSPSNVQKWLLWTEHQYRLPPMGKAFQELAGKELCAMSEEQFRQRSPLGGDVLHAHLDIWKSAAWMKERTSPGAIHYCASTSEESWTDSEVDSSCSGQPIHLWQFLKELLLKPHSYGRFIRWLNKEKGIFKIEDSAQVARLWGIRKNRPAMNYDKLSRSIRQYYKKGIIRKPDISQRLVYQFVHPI
Summed up: as §1

The target in experiment [5] is T5, ETV7 (Homo sapiens, UniProt Q9Y603 1-341).
T5 sequence: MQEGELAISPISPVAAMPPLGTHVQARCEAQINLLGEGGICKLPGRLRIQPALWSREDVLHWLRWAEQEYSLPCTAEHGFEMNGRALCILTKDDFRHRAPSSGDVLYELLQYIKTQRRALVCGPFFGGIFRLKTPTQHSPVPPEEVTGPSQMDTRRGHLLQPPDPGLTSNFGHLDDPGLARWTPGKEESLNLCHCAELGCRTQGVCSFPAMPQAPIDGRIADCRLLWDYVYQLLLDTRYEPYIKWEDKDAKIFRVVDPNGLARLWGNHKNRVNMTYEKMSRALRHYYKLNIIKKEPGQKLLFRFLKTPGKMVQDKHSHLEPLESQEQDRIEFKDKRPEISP
The procedure, abridged: as §1

Experiment [6] has as its target T6, ELF5 (Homo sapiens, UniProt Q9UKW6-2 1-255).
T6 sequence: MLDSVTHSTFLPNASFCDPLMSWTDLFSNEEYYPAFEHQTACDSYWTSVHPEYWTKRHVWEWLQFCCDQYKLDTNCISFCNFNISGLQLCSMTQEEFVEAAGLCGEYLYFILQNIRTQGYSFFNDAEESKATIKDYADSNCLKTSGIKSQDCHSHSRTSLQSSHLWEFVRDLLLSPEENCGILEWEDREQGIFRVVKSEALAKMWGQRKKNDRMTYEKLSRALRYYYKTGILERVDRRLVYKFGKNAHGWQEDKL
Summed up:
as §1

In experiment [7] the target is T7, ETV3 (Homo sapiens, UniProt P41162-2 1-143).
T7 sequence: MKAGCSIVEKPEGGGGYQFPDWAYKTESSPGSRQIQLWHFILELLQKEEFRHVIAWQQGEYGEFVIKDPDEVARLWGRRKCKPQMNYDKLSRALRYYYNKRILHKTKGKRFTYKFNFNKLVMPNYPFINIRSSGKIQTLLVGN
The procedure, abridged: as §1

Experiment [8] addresses ETV6 (Homo sapiens, UniProt P41212 1-452). The procedure, abridged: as §1

ETV6, sequence (P41212 whole entry): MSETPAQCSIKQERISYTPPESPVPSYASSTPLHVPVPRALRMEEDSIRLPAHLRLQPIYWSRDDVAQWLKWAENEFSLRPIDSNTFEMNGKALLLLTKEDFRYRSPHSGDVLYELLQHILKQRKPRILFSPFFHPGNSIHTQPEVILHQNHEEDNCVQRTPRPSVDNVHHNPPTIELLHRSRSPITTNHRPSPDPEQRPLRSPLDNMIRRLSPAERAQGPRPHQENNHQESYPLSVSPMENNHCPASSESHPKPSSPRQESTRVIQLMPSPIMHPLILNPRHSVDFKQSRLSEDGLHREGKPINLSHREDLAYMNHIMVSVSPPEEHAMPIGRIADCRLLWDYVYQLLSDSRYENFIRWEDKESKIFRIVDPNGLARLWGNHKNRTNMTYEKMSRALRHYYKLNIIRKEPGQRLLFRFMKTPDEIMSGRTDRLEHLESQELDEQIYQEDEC

For CCATAC, the binding signal in experiment [1] was 1.27 fold enrichment (6-mer frequency, TF over GST control); in experiment [2], 1.22 fold enrichment (6-mer frequency, TF over GST control); in experiment [3] it was 1.18 fold enrichment (6-mer frequency, TF over GST control); in experiment [4], 1.2 fold enrichment (6-mer frequency, TF over GST control); in experiment [5] it was 1.14 fold enrichment (6-mer frequency, TF over GST control); in experiment [6], 1.09 fold enrichment (6-mer frequency, TF over GST control). Moreover, the binding signal in experiment [7] was 1.08 fold enrichment (6-mer frequency, TF over GST control); in experiment [8], 1.21 fold enrichment (6-mer frequency, TF over GST control).
In the case of ACGTAC, the binding signal in experiment [1] was 1.16 fold enrichment (6-mer frequency, TF over GST control); in experiment [2], 1.12 fold enrichment (6-mer frequency, TF over GST control); in experiment [3] it was 1.19 fold enrichment (6-mer frequency, TF over GST control); in experiment [4], 1.13 fold enrichment (6-mer frequency, TF over GST control); in experiment [5], 1.24 fold enrichment (6-mer frequency, TF over GST control); in experiment [6], 1.15 fold enrichment (6-mer frequency, TF over GST control). Further, the binding signal in experiment [7] was 1.12 fold enrichment (6-mer frequency, TF over GST control); in experiment [8], 1.25 fold enrichment (6-mer frequency, TF over GST control).
For the sequence TCGCAA, the binding signal in experiment [1] was 1.27 fold enrichment (6-mer frequency, TF over GST control); in experiment [2], 1.1 fold enrichment (6-mer frequency, TF over GST control); in experiment [3], 1.05 fold enrichment (6-mer frequency, TF over GST control); in experiment [4], 1.09 fold enrichment (6-mer frequency, TF over GST control); in experiment [5], 1.01 fold enrichment (6-mer frequency, TF over GST control); in experiment [6], 1.06 fold enrichment (6-mer frequency, TF over GST control). The binding signal in experiment [7] is 1.13 fold enrichment (6-mer frequency, TF over GST control); in experiment [8] it was 1.09 fold enrichment (6-mer frequency, TF over GST control).
Consider TTTTAG, for which the binding signal in experiment [1] was 1.26 fold enrichment (6-mer frequency, TF over GST control); in experiment [2], 1.26 fold enrichment (6-mer frequency, TF over GST control); in experiment [3], 1.2 fold enrichment (6-mer frequency, TF over GST control); in experiment [4] it was 1.12 fold enrichment (6-mer frequency, TF over GST control); in experiment [5], 1.24 fold enrichment (6-mer frequency, TF over GST control); in experiment [6], 1.06 fold enrichment (6-mer frequency, TF over GST control). The binding signal is 1.21 fold enrichment (6-mer frequency, TF over GST control) in experiment [7] and 1.19 fold enrichment (6-mer frequency, TF over GST control) in experiment [8].
With AACAGG, the binding signal is 1.16 fold enrichment (6-mer frequency, TF over GST control) in experiment [1]; 1.15 fold enrichment (6-mer frequency, TF over GST control) in experiment [2]; 1.13 fold enrichment (6-mer frequency, TF over GST control) in experiment [3]; 1.31 fold enrichment (6-mer frequency, TF over GST control) in experiment [4]; 1.15 fold enrichment (6-mer frequency, TF over GST control) in experiment [5]; 1.24 fold enrichment (6-mer frequency, TF over GST control) in experiment [6]. Also, the binding signal in experiment [7] was 1.25 fold enrichment (6-mer frequency, TF over GST control); in experiment [8] it was 1.29 fold enrichment (6-mer frequency, TF over GST control).
Turning to TCCTGG, the binding signal in experiment [1] is 1.43 fold enrichment (6-mer frequency, TF over GST control); in experiment [2], 1.83 fold enrichment (6-mer frequency, TF over GST control); in experiment [3] it was 1.82 fold enrichment (6-mer frequency, TF over GST control); in experiment [4], 2.13 fold enrichment (6-mer frequency, TF over GST control); in experiment [5], 1.56 fold enrichment (6-mer frequency, TF over GST control); in experiment [6] it was 2.35 fold enrichment (6-mer frequency, TF over GST control). For the same sequence, the binding signal was 1.74 fold enrichment (6-mer frequency, TF over GST control) in experiment [7] and 1.77 fold enrichment (6-mer frequency, TF over GST control) in experiment [8].
For the sequence GGGCTT, the binding signal in experiment [1] was 1.19 fold enrichment (6-mer frequency, TF over GST control); in experiment [2], 1.2 fold enrichment (6-mer frequency, TF over GST control); in experiment [3], 1.22 fold enrichment (6-mer frequency, TF over GST control); in experiment [4], 1.11 fold enrichment (6-mer frequency, TF over GST control); in experiment [5] it was 1.28 fold enrichment (6-mer frequency, TF over GST control); in experiment [6], 1.16 fold enrichment (6-mer frequency, TF over GST control). For the same sequence, the binding signal is 1.19 fold enrichment (6-mer frequency, TF over GST control) in experiment [7] and 1.2 fold enrichment (6-mer frequency, TF over GST control) in experiment [8].
With CGACCA, the binding signal was 1.19 fold enrichment (6-mer frequency, TF over GST control) in experiment [1]; 1.33 fold enrichment (6-mer frequency, TF over GST control) in experiment [2]; 1.29 fold enrichment (6-mer frequency, TF over GST control) in experiment [3]; 1.24 fold enrichment (6-mer frequency, TF over GST control) in experiment [4]; 1.16 fold enrichment (6-mer frequency, TF over GST control) in experiment [5]; 1.2 fold enrichment (6-mer frequency, TF over GST control) in experiment [6]. Further, the binding signal was 1.2 fold enrichment (6-mer frequency, TF over GST control) in experiment [7] and 1.33 fold enrichment (6-mer frequency, TF over GST control) in experiment [8].
On to TGACTC, for which the binding signal was 1.21 fold enrichment (6-mer frequency, TF over GST control) in experiment [1]; 1.21 fold enrichment (6-mer frequency, TF over GST control) in experiment [2]; 1.38 fold enrichment (6-mer frequency, TF over GST control) in experiment [3]; 1.27 fold enrichment (6-mer frequency, TF over GST control) in experiment [4]; 1.41 fold enrichment (6-mer frequency, TF over GST control) in experiment [5]; 1.28 fold enrichment (6-mer frequency, TF over GST control) in experiment [6]. For the same sequence, the binding signal in experiment [7] was 1.32 fold enrichment (6-mer frequency, TF over GST control); in experiment [8] it was 1.28 fold enrichment (6-mer frequency, TF over GST control).
